Among the data in PubChem BioAssay (NCI) are growth values, retold here.

About 83,000 compounds went through this panel and 20% of them were active in at least one assay; those are over-represented in the sample as a whole.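 Growth was measured after 48 h exposure to one concentration of compound in 96-well plates. Values under 10 count as active.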 The source made the active and inactive calls.

This test relates to A498 renal. Nature of the test: NCI-60 one-dose screen, 48 h (100 = growth as untreated, 0 = no growth, -100 = all killed). To be noted: 10 µM unless noted. How it is done: Growth inhibition of the A498 human tumor cell line is measured as a screen for anti-cancer activity. Cells are grown in 96 well plates and exposed to the test compound for 48 hours. Compounds are tested at a single concentration, which is 10^-5 M for most compounds. The reported endpoint is percent growth (GI% or GIPRCNT), where numbers from 0 - 100% represent growth inhibition, and numbers from -100% - 0 represent cell death. For example, a value of 40 represents 60% growth inhibition. A value of 0 means no net growth occurred over the course of the experiment. A value of -40 indicates 40% of cells at the beginning of the experiment died by the end of the experiment. A value of -100 means all cells are dead at the end of the experiment.
NCI-60 Human Tumor Cell Lines Screen was performed using the standard one-dose NCI protocol, which is described in more detail at https://dtp.cancer.gov/discovery_development/nci-60/default.htm.
Compounds with GIPRCNT values below 10 were considered active. Activity score was based on GIPRCNT using the following formula: […]
Score is 0 for GIPRCNT values of 100 or above, 50 for GIPRCNT values of 0, and 100 for GIPRCNT values of -100.
`O=[N+]([O-])c1ccc(Oc2cccc(C(F)(F)F)c2)c([N+](=O)[O-])c1`: the growth is 97.8% (inactive).

Consider `Cc1nn(-c2ccccc2)c2nc3c(nc12)C(=O)CCC3`, for which the growth was 81.7% (inactive).

For `O=C(CCc1nnc(SCc2ccccc2)s1)c1nc2ccccc2[nH]1`, the growth was 72.7% (inactive).

For `N#CCCCCCn1c2ccccc2c2c3c(c4c5ccccc5[nH]c4c21)C(=O)N(O)C3=O`, the growth is -76.3% (active).

`Cc1ccc(NC(=O)COC(=O)c2ccc(S(=O)(=O)N3CCCCCC3)cc2)cc1`: the growth was 128% (inactive).

Take `COc1ccc(-c2nn(-c3cccc(Cl)c3)cc2C2CC(c3ccccc3)=NN2C(C)=O)cc1` (stereo not given): the growth was 56.9% (inactive).

In the case of `COc1cc(C2NC(c3ccc(Cl)cc3)C(C)C(=NC(=O)c3cnccn3)C2C)cc(OC)c1OC` (stereo not given), the growth is 112% (inactive).

Turning to `Clc1ccccc1[C@@H]1C[C@@H]2Cc3cc(Br)c4ccccc4c3N1O2`, the growth is 15.7% (inactive).

Take `CO[C@H]1/C=C/O[C@@]2(C)Oc3c(C)c(O)c4c(O)c(c(/C=N/N5C(C)CN(Cc6ccccc6)CC5C)c(O)c4c3C2=O)NC(=O)/C(C)=C\C=C\[C@H](C)[C@H](O)[C@@H](C)[C@@H](O)[C@@H](C)[C@H](OC(C)=O)[C@@H]1C` (stereo not given in full): the growth is 96.1% (inactive).

As to `O=C(Cc1ccccn1)C(F)(F)C(F)(F)C(F)(F)F`, the growth is 126% (inactive).

With `O=C(CCc1nnc2sc(-c3ccc(Cl)cc3Cl)nn12)c1nc2ccccc2[nH]1`, the growth was -74.9% (active).

On to `CC1CC(C)/C(=N/NC(N)=O)C(C(O)CC2CCC(=O)NC2=O)C1` (stereo not given), for which the growth was 71.1% (inactive).

Turning to `COc1ccc(C(=O)Nc2nc(-c3ccc(Cl)cc3)cs2)cc1`, the growth was 91.5% (inactive).

In the case of `CCCCCCCCCCCCCCCCN=C(CC(=O)O)C(=O)O`, the growth was 95.6% (inactive).

As for `COc1ccc2c(c1)[nH]c(=O)c1c3cc(OC)c(OC)cc3cn21`, the growth is 34.4% (inactive).

`COc1ccc(-n2nc3c(c2-c2ccc(OC)c(OC)c2)-c2oncc2CC3)cc1`: the growth is 83.5% (inactive).

For `COc1ccc(Nc2ccnc(NCCCNc3ccnc4cc(Cl)ccc34)n2)cc1`, the growth is -7.79% (active).

Take `Cn1cc(-c2nc(-c3c[nH]c4ncccc34)cs2)c2cccnc21`: the growth is 50.1% (inactive).

On to `O=C(/C(=C/c1ccc([N+](=O)[O-])cc1)c1ccccc1)c1ccccc1`, for which the growth was 77% (inactive).

Regarding `COc1cc(/C=C2\COc3ccc(O)c(O)c3C2=O)cc(OC)c1`, the growth is 112% (inactive).

In the case of `O=C(C(=O)N1CCCCC1)c1ccc(OC2OC(CO)C(O)C(O)C2O)cc1` (stereo not given), the growth is 126% (inactive).

As for `c1cncc(CNc2ccccc2-c2nnc(Nc3ccc4c(c3)OCO4)o2)c1`, the growth was -0.133% (active).

`COc1c(O)cc2oc3cc(O)c(CC=C(C)C)c(O)c3c(=O)c2c1C/C=C(\C)CCC=C(C)C`: the growth is 120% (inactive).

In the case of `Cc1ccc2c(c1)O/C(=C\c1ccc([N+](=O)[O-])o1)C2=O`, the growth is 122% (inactive).

For the compound `Nc1nc2ncc(CCNc3ccc(C(=O)NC(CCC(=O)O)C(=O)O)cc3)nc2c(=O)[nH]1` (stereo not given), the growth was 95.8% (inactive).

Consider `CCCCCCC(C)(O)c1ccccc1` (stereo not given), for which the growth was 145% (inactive).

Take `COc1cc2c(cc1OCCCOc1ccc(-c3cc4ccccc4c4ccccc34)cc1)N=C[C@@H]1CCCN1C2=O`: the growth was -82.8% (active).

`C/C(=N/N=C(N)N)c1ccc(N)cc1`: the growth was 103% (inactive).

On to `CCCCCCCCCCSc1ncnc2nc[nH]c12`, for which the growth is 61.4% (inactive).

With `O=C1/C(=C/c2ccc([N+](=O)[O-])s2)Oc2ccc(Br)cc21`, the growth was -32.8% (active).

Take `Cn1c(=O)c2c(nc(Br)n2CCC(=O)Nc2ccc(F)cc2)n(C)c1=O`: the growth was 98.2% (inactive).

Consider `CC(=O)Oc1c(C)c(OC(C)=O)c2c(c1C(C)=O)OC1CC(=O)C(C(C)=O)=C(O)C21C` (stereo not given), for which the growth was 136% (inactive).

In the case of `N#CCNc1ccccc1N`, the growth was 104% (inactive).

In the case of `COc1ccccc1[C@H]1c2[nH]c3ccccc3c2C[C@H]2C(=O)N(CCCCCCC(=O)NO)CC(=O)N12`, the growth is 31.9% (inactive).

Turning to `C=C(C)[C@H]1CC/C(C)=C/CC[C@]2(C)O[C@H]2CC/C(COC(C)=O)=C\C1=O`, the growth was 91.1% (inactive).

Regarding `OCc1nnn(-c2ccccc2)c1CO`, the growth was 101% (inactive).

As for `CN(CCOc1ccc(CC2SC(=O)NC2=O)cc1)c1ccccn1` (stereo not given), the growth was 110% (inactive).

As to `CCCCCCC/C(=N\N=C(N)N)c1ccc(O)cc1`, the growth is 46.6% (inactive).

Regarding `Cc1cc2cn3c4cccnc4[nH]c(=O)c3c2cc1C`, the growth was 95.8% (inactive).

On to `CCC1=C(c2ccc(OC)cc2)C(C)(C)Oc2c1ccc(O)c2CN1CCCC1`, for which the growth is 58.4% (inactive).
